In the library only some 3.9% were active in any assay of this set; here they are far more common.
Casp6 inh: blocks human caspase-6 cleavage activity; inhibition, % at 12.5 µM; 350,000 tested, 0.53% active; purified caspase-6, Z-VEID-R110 cleavage fluorescence; P55212;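 active means mean inhibition across replicates at least about 35%, with every replicate also reaching that limit, limit read from the data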;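 further: 0% = median of neutral control wells and 100% = no fluorescence left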
Target sequence (P55212 24-179 limits assumed): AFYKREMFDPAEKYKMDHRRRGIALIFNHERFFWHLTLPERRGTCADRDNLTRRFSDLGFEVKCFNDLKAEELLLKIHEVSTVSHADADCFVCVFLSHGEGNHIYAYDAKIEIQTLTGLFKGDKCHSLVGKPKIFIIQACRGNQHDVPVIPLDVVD
Target sequence (P55212 194-293 limits assumed): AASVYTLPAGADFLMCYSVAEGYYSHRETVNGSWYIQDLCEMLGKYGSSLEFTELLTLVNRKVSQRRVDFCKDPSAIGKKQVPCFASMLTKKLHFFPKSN
N-glyco inh: blocks N-linked glycosylation in D54 reporter cells. D54 ERlucT glycosylation luciferase reporter, 24 h; percent of 100 nM tunicamycin response. reporter increase, % at 12.5 µM. 360,000 tested, 0.23% active. AID 588692;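 active means mean luciferase reporter signal, scaled so untreated is 0 and the glycosylation-blocking control 100, at or above a set limit in every replicate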;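 further: luciferase carries N-glycosylation sites so blocking glycosylation raises the light; 0% = median of neutral control wells and 100% = median of 100 nM tunicamycin wells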
CDK5 p35 inh: inhibitors of human CDK5/p35 kinase | Q00535+Q15078 | 330,000 tested, 0.01% active | inhibition, % at 10 µM | Recombinant CDK5/p35, ADP-Glo luminescence, 60 min;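 active means highest replicate inhibition of at least 50% and at least 75% of replicates reaching 50%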;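 further: plate controls were DMSO neutral control for no effect and GW8510 at 10 µM for full effect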
ALR inh: human ALR oxidase inhibition via reduced H2O2; P55789; purified ALR, DTT oxidation, H2O2 HRP-luminol luminescence; inhibition, % (concentration not given with the values); 290,000 tested, 3.8% active;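 active means mean replicate inhibition above about 79%, with every replicate also reaching it, limit read from the data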
Target sequence (P55789 whole entry, looked up): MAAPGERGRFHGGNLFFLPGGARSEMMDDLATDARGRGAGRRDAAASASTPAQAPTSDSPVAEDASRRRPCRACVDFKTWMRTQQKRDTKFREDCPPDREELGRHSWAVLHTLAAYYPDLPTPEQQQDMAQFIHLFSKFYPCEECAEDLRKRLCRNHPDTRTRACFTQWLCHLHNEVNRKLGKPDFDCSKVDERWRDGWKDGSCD
Mot1-301 SUMO: SUMOylation pathway inhibition by Mot1-301 growth rescue; growth rescue, % at 18.8 µM; AID 2716; S. cerevisiae Mot1-301 growth rescue, ATP luminescence, 38.5C; percent above DMSO median, 100 means doubled; 320,000 tested, 1% active;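 active means every valid replicate shows activation above 250% relative to neutral control wells; inactive means the rest, any valid replicate at or below 250%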;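 further: OY570 slx delta 5 strain wells were the positive control but not used for scaling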
NSD2 inh: inhibitors of human histone methyltransferase NSD2. O96028. NSD2 peptide methylation, AlphaScreen, 120 min. inhibition, % at 12.5 µM. 310,000 tested, 0.54% active. AID 743445; in the data active means inhibition above about 50%
* = called active by the depositor; x = no result given; ! = not active in a repeat.

SMILES	Casp6 inh	N-glyco inh	CDK5 p35 inh	ALR inh	Mot1-301 SUMO	NSD2 inh
CC1(C)CN=c2s/c(=C\c3ccc(Cl)cc3)c(=O)n2C1	6.6	-0.3	-0.1	96.9*	35.7	-11.8
CC(C)CC#Cc1cnc2c(c1)C(=O)N([C@@H](C)CO)C[C@@H](C)[C@H](CN(C)Cc1ccc3c(c1)OCO3)O2	-1.0	x	x	x	x	x
NC(=O)c1ncc(C(F)(F)F)cc1Oc1cccc(F)c1	x	2.4	0.5	1.6	17.1	0.7
COc1cc(-c2n[nH]c(=S)n2C(C)c2ccccc2)cc(OC)c1OC (centres undefined)	-0.8	1.4	-2.0	92.7*	-14.0	-0.3
Cc1c(/C=C2\NC(=O)NC2=O)c2ccccc2n1C	2.0	0.1	-0.8	98.3*	-6.9	1.4
CC(=O)N1[C@@H]2c3cccc(=O)n3C[C@@H]2[C@@H](CO)[C@@H]1C(=O)N[C@H](C)c1ccccc1	0.2	x	x	x	x	x
CCCCCCCCCCCCCCCC[n+]1ccc(/C=N/O)cc1	-87.9	87.1*	-0.6	-1.8	-49.0	x
CCn1c(CN2c3ccccc3Sc3ccccc32)n[nH]c1=S	5.9	-0.8	-2.3	97.7*	22.1	8.6
BrC(/C=C\c1ccccc1)=N/Nc1nc(N2CCOCC2)nc(N2CCOCC2)n1	2.0	16.2	2.2	-5.1	320.4*	1.4
C=CCNC(=S)N/N=C(\C)c1cccnc1	-3.2	2.4	2.0	82.8*	3.0	-6.2
O=C(C[C@@H]1C=C[C@H](NC(=O)C2CC2)[C@H](CO)O1)NCc1ccccc1Cl	4.0	x	x	x	x	x
CC(C)NC(=O)N(C)C[C@@H]1Oc2ccc(NC(=O)Nc3ccc(F)cc3)cc2C(=O)N([C@H](C)CO)C[C@H]1C	-0.5	x	x	x	x	x
CCCNC(=O)c1cc2c3ccccc3n(C)c2s1	x	3.2	-2.7	99.4*	25.2	0.6
O=C(c1cnccn1)N1CC[C@@H]2[C@@H](CO)Nc3ccc(C#Cc4cccnc4)cc3[C@@H]21	-0.5	x	x	x	x	x
COc1ccc(NC2CCCN(C(=O)c3oc(C)cc3C)C2)cc1OC (centres undefined)	-2.2	2.9	1.0	99.5*	-11.7	9.9
CC(C)CNC(=O)C1(C)CCCN1C(=O)Cc1cccc2ccccc12 (centres undefined)	54.2*	1.9	x	x	x	1.4
N#CC1=C(SCC(=O)c2ccccc2)NC2=C(C(=O)CCC2)C1c1ccco1 (centres undefined)	x	13.9	-0.8	87.5*	-12.3	4.9
COc1cccc(C(=O)Nc2ccc3c(c2)C(=O)N(C)C[C@@H](OC)[C@H](C)CN(C(=O)C2CCCC2)[C@@H](C)CO3)c1	-0.9	x	x	x	x	x
COc1cccc(-c2nc(CS(=O)(=O)CC(=O)N3CCOCC3)c(C)o2)c1	-2.6	0.7	2.3	21.1	9.6	-1.0
COc1ccccc1C(=O)O/N=C(\N)c1ccccn1	1.6	-11.8	2.3	-1.2	-11.1	-1.6
COc1ccnc(Oc2ccccc2)c1C#N	-2.2	0.3	0.7	-3.1	6.5	0.4
O=C(O)/C(=C\c1cccc(F)c1)c1ccc(S(=O)(=O)N2CCCCC2)s1	29.7	0.7	1.8	4.7	15.5	13.3
CCC(=O)Nc1ccc2c(c1)C(=O)N(C)C[C@H](OC)[C@H](C)CN(C(=O)c1ccncc1)[C@H](C)CO2	2.9	x	x	x	x	x
CC1CN(C2CCCCC2)c2nc3c(c(=O)[nH]c(=O)n3C)n2C1 (centres undefined)	x	5.6	0.8	95.2*	-8.2	0.2
Cc1cc(NC(=O)CSc2c[nH]c3ccccc23)no1	10.2	x	-4.3	99.3*	-18.9	-0.7
SMILES	Casp6 inh	N-glyco inh	CDK5 p35 inh	ALR inh	Mot1-301 SUMO	NSD2 inh
CO[C@H]1CN(C)C(=O)c2ccc(NC(=O)C3CC3)cc2OC[C@@H](C)N(C(=O)Cc2ccccn2)C[C@@H]1C	1.3	x	x	x	x	x
O=C(N/N=C/c1cccnc1)c1cc(O)c(O)c(O)c1	41.1*	-0.1	0.7	97.4*	595.5	4.0
C[C@@H]1CN([C@H](C)CO)C(=O)c2cc(NS(=O)(=O)c3ccccc3)ccc2O[C@@H](C)CCCCO[C@@H]1CN(C)Cc1ccncc1	-2.1	x	x	x	x	x
Fc1ccccc1N1CCN(Cc2nc(-c3ccccc3)no2)CC1	2.2	-0.8	1.6	-16.7	-10.6	-5.8
CCOC(=O)Cn1c(=O)oc2cc(S(=O)(=O)NCCC(C)C)ccc21	0.6	-0.7	1.5	5.5	8.9	x
O=C(/C=C/c1cccs1)Nc1nc(-c2ccccc2)cs1	x	-0.2	-2.1	-7.3	1.9	1.3
